Results on 13 compounds are retold here after PubChem BioAssay.

Each structure is given as a SMILES string. Calls of active or inactive are those of the source.

Assay [1] concerns PRMT1 (protein arginine N-methyltransferase 1). Put plainly: PRMT1 binders on small-molecule microarrays, primary screen, biochemical, small-molecule microarray, 635 nm fluorescence (AID 1088).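 Note: binding of Prmt1 protein to compounds spotted on small-molecule microarray slides.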 Conditions: small-molecule microarray binding, higher = more signal.
Assay [2] in a line: yeast growth modulation, basal conditions, primary screen, YJM789 clinical isolate, OD600, 24 h (AID 1089).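 Note: growth of clinical yeast isolate S. cerevisiae YJM 789 seeded 1000 cells per well; test concentration not given here.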 Conditions: S. cerevisiae YJM789 growth, higher = more signal, called active from +8 up or from −8 down.
Assay [3] in a line: fission yeast growth modulation, primary screen, strain 972, OD600, 24 h, no modulator (AID 1090).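 Note: basal condition with compound alone and no growth modifier present; test concentration not given here.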 To be noted: S. pombe 972 growth, higher = more signal, called active from +8 up or from −8 down.
Assay [4] in a line: S. cerevisiae growth modulation with rapamycin, primary screen, strain BY4716, OD600, 96 h (AID 1091). Note: test concentration not given here. To be noted: higher = more signal, called active from +8 up or from −8 down.
For assay [5], the target named is Torsin-1A-interacting protein 2 (Homo sapiens) (UniProt Q8NFQ8). In words: LULL1 binders on small-molecule microarray, primary screen, cell lysate, human LULL1 lysate, 635/667 nm fluorescence (AID 1092).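 Note: probe is lysate of COS7 cells overexpressing human LULL1; score merges per-feature 667 nm fluorescence with signal-to-noise.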 Conditions: hLULL1 lysate binding, 635 nm fluorescence, higher = more signal.
Torsin-1A-interacting protein 2 (Homo sapiens), sequence (Q8NFQ8 whole entry, looked up): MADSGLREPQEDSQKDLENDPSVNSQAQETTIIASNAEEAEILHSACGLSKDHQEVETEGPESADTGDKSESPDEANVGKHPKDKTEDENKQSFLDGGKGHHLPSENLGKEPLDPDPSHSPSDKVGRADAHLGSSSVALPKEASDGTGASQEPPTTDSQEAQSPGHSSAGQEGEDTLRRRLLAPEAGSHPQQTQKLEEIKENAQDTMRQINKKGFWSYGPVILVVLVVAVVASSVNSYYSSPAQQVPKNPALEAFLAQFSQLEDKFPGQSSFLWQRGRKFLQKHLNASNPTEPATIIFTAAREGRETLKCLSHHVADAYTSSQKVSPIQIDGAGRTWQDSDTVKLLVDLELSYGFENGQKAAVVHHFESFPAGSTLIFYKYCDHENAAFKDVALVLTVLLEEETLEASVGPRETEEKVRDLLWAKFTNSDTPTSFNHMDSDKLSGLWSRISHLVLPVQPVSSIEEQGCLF
Assay [6] in a line: E. coli growth modulation, two-sided OD650, primary screen, E. coli filamentation project, strain DRC41, 24 h (AID 1093).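 Note: MC1000 strain lacking acrAB efflux and sulA so SOS filamentation is blocked; test concentration not given here.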 To be noted: OD650, 24 h, higher = more signal, called active from +8 up or from −8 down.
A short description of assay [7]: small-molecule microarray binders of probe aLefty2, primary screen, biochemical, biotinylated probe, 635/667 nm fluorescence (AID 1094).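 Note: score merges spot fluorescence near 667 nm with spot signal-to-noise ratio.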 Conditions: higher = more signal.
The subject of assay [8] is Noggin (protein binding on small-molecule microarray). In words: Noggin binders on small-molecule microarray, primary screen, biochemical, 635/667 nm fluorescence (AID 1095).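 Note: score merges 667 nm feature fluorescence with signal to noise over triplicate slides.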 To be noted: 635 nm fluorescence, higher = more signal.
For assay [9], the target named is Neurogenic locus notch homolog protein 3 (Homo sapiens) (UniProt Q9UM47). Put plainly: NOTCH3 binders on small-molecule microarray, primary screen, biochemical, 635/667 nm fluorescence (AID 1096). To be noted: NOTCH3 binding, 635 nm fluorescence, higher = more signal.
Neurogenic locus notch homolog protein 3 (Homo sapiens), sequence (Q9UM47 whole entry, looked up): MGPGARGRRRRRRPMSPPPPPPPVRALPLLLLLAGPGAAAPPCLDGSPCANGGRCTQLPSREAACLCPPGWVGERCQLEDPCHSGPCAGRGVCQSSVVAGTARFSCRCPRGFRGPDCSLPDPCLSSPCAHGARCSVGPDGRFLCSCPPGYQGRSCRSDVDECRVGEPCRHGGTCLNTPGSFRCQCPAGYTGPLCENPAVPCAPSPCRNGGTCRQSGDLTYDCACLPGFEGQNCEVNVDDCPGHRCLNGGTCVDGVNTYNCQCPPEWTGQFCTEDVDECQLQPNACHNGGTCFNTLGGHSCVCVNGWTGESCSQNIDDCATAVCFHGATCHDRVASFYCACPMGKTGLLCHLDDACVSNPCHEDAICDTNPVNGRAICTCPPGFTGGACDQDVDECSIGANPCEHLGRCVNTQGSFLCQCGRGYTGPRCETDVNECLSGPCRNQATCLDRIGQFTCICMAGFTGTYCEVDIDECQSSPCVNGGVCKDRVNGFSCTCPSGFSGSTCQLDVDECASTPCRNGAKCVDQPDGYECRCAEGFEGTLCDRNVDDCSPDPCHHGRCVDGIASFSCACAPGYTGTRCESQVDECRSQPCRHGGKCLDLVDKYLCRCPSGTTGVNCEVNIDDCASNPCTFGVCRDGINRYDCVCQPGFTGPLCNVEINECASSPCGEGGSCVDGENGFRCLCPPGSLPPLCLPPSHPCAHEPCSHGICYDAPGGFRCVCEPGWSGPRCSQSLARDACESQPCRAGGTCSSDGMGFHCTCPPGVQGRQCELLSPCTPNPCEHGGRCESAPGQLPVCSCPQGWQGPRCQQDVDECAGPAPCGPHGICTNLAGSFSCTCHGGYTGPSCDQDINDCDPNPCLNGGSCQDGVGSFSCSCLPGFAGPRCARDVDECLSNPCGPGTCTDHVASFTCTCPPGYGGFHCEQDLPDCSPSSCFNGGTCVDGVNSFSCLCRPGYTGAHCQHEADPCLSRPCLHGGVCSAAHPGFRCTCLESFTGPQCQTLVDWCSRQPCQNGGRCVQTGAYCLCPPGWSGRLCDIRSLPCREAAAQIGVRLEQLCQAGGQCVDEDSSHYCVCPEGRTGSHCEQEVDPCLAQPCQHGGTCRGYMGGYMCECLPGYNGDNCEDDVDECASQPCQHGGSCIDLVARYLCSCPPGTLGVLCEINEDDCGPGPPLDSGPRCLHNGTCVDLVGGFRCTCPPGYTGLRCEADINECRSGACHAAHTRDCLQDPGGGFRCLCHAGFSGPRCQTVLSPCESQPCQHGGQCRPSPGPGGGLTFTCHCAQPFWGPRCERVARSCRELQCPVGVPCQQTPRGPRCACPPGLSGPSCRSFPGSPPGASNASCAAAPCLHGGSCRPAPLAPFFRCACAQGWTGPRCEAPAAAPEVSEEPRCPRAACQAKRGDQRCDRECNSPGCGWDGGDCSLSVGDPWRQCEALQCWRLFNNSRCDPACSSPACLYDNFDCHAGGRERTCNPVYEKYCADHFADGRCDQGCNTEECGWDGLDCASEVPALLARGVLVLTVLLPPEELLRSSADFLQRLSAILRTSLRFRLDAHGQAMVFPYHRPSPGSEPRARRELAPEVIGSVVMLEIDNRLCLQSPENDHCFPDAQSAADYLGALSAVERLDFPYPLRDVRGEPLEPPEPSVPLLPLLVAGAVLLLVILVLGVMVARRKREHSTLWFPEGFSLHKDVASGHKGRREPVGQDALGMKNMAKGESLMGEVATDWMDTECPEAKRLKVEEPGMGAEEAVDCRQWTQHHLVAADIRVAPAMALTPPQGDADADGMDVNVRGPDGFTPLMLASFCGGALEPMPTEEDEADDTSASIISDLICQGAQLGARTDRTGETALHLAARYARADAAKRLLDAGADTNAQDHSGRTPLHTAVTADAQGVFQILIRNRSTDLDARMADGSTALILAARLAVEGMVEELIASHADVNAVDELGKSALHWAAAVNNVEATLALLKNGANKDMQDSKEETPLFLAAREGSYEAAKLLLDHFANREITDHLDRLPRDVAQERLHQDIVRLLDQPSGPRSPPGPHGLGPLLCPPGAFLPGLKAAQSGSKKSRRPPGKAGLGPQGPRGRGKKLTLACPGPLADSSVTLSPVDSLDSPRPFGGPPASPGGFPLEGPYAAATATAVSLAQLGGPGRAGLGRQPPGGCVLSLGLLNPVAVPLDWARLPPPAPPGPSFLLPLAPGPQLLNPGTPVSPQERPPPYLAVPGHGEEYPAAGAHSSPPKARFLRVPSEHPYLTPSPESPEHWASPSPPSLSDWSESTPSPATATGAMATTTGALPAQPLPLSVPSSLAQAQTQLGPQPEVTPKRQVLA
The nature of assay [10]: small-molecule microarray binders of probe aEGFR, primary screen, biochemical, biotinylated probe, 635/667 nm fluorescence (AID 1097).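 Note: probe is a biotinylated anti-EGFR antibody binding compounds printed on slides; score combines fluorescence near 667 nm and signal to noise of each spot.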 Conditions: higher = more signal.

Regarding `[N-]=[N+]=Nc1ccccc1C[C@@]1(C(=O)NCCN2CCOCC2)N=C(c2ccc(OCCCO)cc2)O[C@@H]1c1ccccc1N=[N+]=[N-]`, the composite z-score turned out to be 1.55 in [1]; 3.19 in assay [5]; 0.0672 in [7]; 0.325 in [8]; 0.811 in assay [9]; 0.0045 in [10]. Moreover, the z-score in assay [2] is -2.36 (inactive); in assay [3] it was -14.1 (active); in [4] it was -0.321 (inactive); in [6] it was -0.485 (inactive).

As to `CC1CC/C=C\[C@H]2OC34C=CCN(c5ccc6ccccc6c5)C(=O)[C@H]3N(CCCO)C(=O)[C@@H]4C2C(=O)O1` (stereo not given in full), the composite z-score in [1] is -0.131; in [5], -0.546; in assay [7], -0.136; in assay [8], -1.32; in assay [9], -0.562; in assay [10] it was -0.193. Moreover, the z-score in assay [2] is 0.116 (inactive); in [3], 0.398 (inactive); in assay [4], 0.799 (inactive); in assay [6], -0.696 (inactive).

Turning to `CC(C)NC(=O)[C@@]1(C)c2ccccc2C(=O)N(Cc2ccc(OC(F)(F)F)cc2)[C@H]1c1ccc(CO)cc1`, the composite z-score in [1] is 0.911; in [5], 2.32; in assay [7] it was -0.221; in assay [8], -0.748; in assay [9], -0.284; in [10], -0.349. Also, the z-score in assay [2] was 0.738 (inactive); in [3], -0.784 (inactive); in [4] it was -1.38 (inactive); in [6] it was -1.55 (inactive).

Regarding `CCCCCC1=C2CNC(C)(C(=O)OC)C=C2C(C)C1=O` (stereo not given), the composite z-score in [1] is -0.998; in assay [5] it was 1.14; in assay [7], 0.118; in assay [8] it was -0.947; in assay [9], -0.426; in assay [10], -0.0581. Further, the z-score in assay [2] was 0.511 (inactive); in [3] it was 1.7 (inactive); in assay [4], 1.48 (inactive); in assay [6], -0.67 (inactive).

As for `COc1ccc([Si](C)(C)[C@H]2[C@H](CC(=O)N(CCO)Cc3ccccc3)O[C@@]3(C(=O)N(C)c4c(Br)cc(C)cc43)[C@@H]2C)cc1`, the composite z-score in assay [1] is 1.46; in assay [5] it was 1.25; in [7], 0.0256; in assay [8], 1.79; in assay [9], 0.758; in assay [10], -0.126. Besides, the z-score in assay [2] is -1.62 (inactive); in [3], -1.59 (inactive); in assay [4] it was 1.93 (inactive); in assay [6] it was 0.114 (inactive).

Consider `COC(=O)[C@@]1(Cc2ccc(OC)cc2)[C@H]2c3cc(C(=O)N4CCCC4)n(CCO)c3C[C@H]2CN1C(=O)c1ccccc1`, for which the composite z-score is 0.738 in [1]; 4.02 in [5]; 0.159 in assay [7]; -0.0367 in assay [8]; 0.552 in assay [9]; 0.212 in assay [10]. Besides, the z-score in [2] was 0.663 (inactive); in assay [3] it was 0.544 (inactive); in assay [4], -0.289 (inactive); in [6], -1.41 (inactive).

For `CCN(CC)c1ccc(N2CC=CC34O[C@@H]5/C=C\CCCOC(=O)C5[C@H]3C(=O)N(C(C)CO)[C@@H]4C2=O)cc1` (stereo not given in full), the composite z-score was 0.428 in assay [1]; 0.347 in assay [5]; -0.243 in assay [7]; -0.045 in assay [8]; 0.204 in assay [9]; -0.189 in [10]. The z-score in assay [2] was -0.991 (inactive); in assay [3], -1.47 (inactive); in [4] it was -0.497 (inactive); in [6] it was 1.42 (inactive).

Turning to `CC(C)C(CO)N1C(=O)[C@@H]2[C@H]3C(=O)OCC=C[C@H]3OC23C=CCN(c2ccc(Cl)cc2)C(=O)[C@@H]13` (stereo not given in full), the composite z-score in assay [1] was 0.193; in [5] it was -0.0004; in assay [7], -0.246; in assay [8] it was -1.16; in [9], -0.271; in assay [10], -0.068. Moreover, the z-score in assay [2] was 0.964 (inactive); in [3], 0.123 (inactive); in assay [4] it was 1.25 (inactive); in assay [6], 0.669 (inactive).

In the case of `CC(C)C(O)C1C=CC2C(=O)N(c3ccccc3)C(=O)C2N1Nc1ccccc1` (stereo not given), the composite z-score was 1.34 in assay [1]; 3.42 in [5]; 0.0436 in assay [7]; 0.948 in [8]; 1.07 in assay [9]; -0.0023 in assay [10]. Moreover, the z-score in [2] was 0.0864 (inactive); in assay [3], -2.24 (inactive); in [4], 0.108 (inactive); in [6], -0.304 (inactive).

Take `CCCCN1CC=CC23O[C@@H]4/C=C\CCC(C)OC(=O)C4[C@H]2C(=O)N(CCCO)[C@@H]3C1=O` (stereo not given in full): the composite z-score in assay [1] is -0.298; in [5], 0.879; in [7], -0.186; in assay [8], -0.908; in assay [9], -0.166; in assay [10], -0.217. Also, the z-score in [2] is 0.757 (inactive); in assay [3], 0.772 (inactive); in assay [4], 0.528 (inactive); in assay [6], 0.755 (inactive).

For the compound `CCOC(=O)C[C@H]1[C@H](OC(=O)c2cc3ccccc3oc2=O)[C@@H](NC(=O)c2ccc3ccccc3n2)c2cc(OCCCO)ccc2N1C(=O)Cc1ccc(OC)cc1`, the composite z-score in assay [1] was 1.45; in assay [5], 1.33; in assay [7], -0.0391; in assay [8] it was 0.638; in [9], 1.16; in assay [10], 0.104. In addition, the z-score is -0.136 (inactive) in [2], -0.163 (inactive) in assay [3], -0.617 (inactive) in assay [4] and 0.397 (inactive) in assay [6].

For `O=C1CS(=O)(=O)C(c2cccc([N+](=O)[O-])c2)N1c1ccccc1` (stereo not given), the composite z-score in assay [1] is -0.0065; in assay [5], 1.85; in assay [7] it was 0.554; in assay [8], 0.253; in assay [9] it was 0.336; in assay [10], 0.583. Moreover, the z-score is -2.58 (inactive) in assay [2], -2.56 (inactive) in assay [3], -0.811 (inactive) in [4] and 0.672 (inactive) in [6].

Consider `COCCCNC(=O)[C@@]1(CCC(=O)OC(C)(C)C)N=C(c2ccc(OCCCO)cc2)O[C@H]1c1ccccc1N=[N+]=[N-]`, for which the composite z-score was 1.27 in [1]; 3.13 in assay [5]; 0.644 in assay [7]; -0.0445 in assay [8]; 0.377 in assay [9]; 0.458 in assay [10]. For the same compound, the z-score is -0.197 (inactive) in [2], 0.362 (inactive) in assay [3], -0.875 (inactive) in assay [4] and 1.21 (inactive) in [6].
